In the library only some 1.5% were active in any assay of this set; here they are far more common.
NOD2-RIPK2 inh = inhibitors of human NOD2-RIPK2 interaction | 0.38% of 360,000 active | inhibition, % at 4.98 µM | O43353 | CHO BLA complementation NOD2-RIPK2, CCF4 ratio | AID 624267; in the data active = inhibition above about 21%;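 also: 0% = vehicle only and 100% = reference blocker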
ABHD5 PLIN5 PPI = ABHD5-PLIN5 protein interaction inhibition | Q00G26+Q8WTS1 | Split G. princeps luciferase complementation, luminescence, 4 h | inhibition, % at 4 µM | 0.78% of 360,000 active;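 active = inhibition above the mean inhibition across every tested compound plus 3 SD, cut at about 22% in these data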;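 also: 0% = DMSO only wells and the 100% control is not disclosed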
NTR1 agonist = activates human neurotensin receptor 1; P30989; NTR1-U2OS beta-arrestin-GFP spot imaging, agonist mode; activation, % at 20 µM; 0.17% of 330,000 active; AID 493036;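 active = activation at or above 40% of the spot to cytoplasm intensity ratio, with at least 20 cells analyzed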;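 also: 0% = DMSO without peptide and 100% = 100 nM NTR1 peptide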
B2AR ag = activates human beta-2 adrenergic receptor causing internalization; P07550; response, % (test concentration not listed); Am2.2-beta2AR cells, FAP receptor internalization, flow cytometry; AID 504454; 0.43% of 340,000 active;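 active = response above a set limit, near 3 SD of response in nonfluorescent compounds, cut at about 42% in these data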
TLR4 MyD88 comp = blocks binding of human TLR4 to MyD88; HeLa CL3-4 TLR4/MyD88 BLA complementation, FRET ratio; O00206+Q99836; AID 861; inhibition, % at 8.4 µM; 0.18% of 200,000 active; in the data active = inhibition above about 25%;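 also: 0% = vehicle and 100% = reference inhibitor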
Target sequence (O00206 whole entry, looked up): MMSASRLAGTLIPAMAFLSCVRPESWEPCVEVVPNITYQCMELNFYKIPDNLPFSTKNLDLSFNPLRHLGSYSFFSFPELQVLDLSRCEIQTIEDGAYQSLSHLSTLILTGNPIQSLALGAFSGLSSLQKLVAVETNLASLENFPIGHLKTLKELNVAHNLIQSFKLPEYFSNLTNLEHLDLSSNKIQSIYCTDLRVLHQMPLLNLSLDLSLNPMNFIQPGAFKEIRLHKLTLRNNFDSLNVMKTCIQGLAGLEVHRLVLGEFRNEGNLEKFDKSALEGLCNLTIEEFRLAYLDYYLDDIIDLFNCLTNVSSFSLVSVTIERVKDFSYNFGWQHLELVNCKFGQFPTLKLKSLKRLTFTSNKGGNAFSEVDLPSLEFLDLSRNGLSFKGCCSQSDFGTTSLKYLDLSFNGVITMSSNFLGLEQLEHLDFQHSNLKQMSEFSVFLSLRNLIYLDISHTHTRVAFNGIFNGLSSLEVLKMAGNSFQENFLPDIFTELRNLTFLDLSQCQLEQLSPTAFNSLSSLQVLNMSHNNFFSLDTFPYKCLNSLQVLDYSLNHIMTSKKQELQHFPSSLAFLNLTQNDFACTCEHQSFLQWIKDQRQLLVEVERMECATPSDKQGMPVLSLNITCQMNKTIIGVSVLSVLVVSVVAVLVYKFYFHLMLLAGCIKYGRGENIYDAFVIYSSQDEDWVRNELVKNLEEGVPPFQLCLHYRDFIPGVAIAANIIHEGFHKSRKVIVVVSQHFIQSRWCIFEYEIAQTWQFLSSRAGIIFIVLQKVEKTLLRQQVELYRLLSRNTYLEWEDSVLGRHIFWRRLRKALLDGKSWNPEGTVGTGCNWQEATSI
Target sequence (Q99836 whole entry, looked up): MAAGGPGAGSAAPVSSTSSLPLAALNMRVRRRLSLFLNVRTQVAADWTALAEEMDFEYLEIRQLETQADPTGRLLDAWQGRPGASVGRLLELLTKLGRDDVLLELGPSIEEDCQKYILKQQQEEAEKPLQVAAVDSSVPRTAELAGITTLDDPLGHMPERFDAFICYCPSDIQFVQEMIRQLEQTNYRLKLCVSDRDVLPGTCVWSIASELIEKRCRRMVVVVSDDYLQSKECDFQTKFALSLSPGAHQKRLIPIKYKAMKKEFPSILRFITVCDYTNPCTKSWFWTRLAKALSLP
TLR9-MyD88 block = TLR9-MyD88 interaction inhibition. Q9NR96+Q99836. CHO BLA complementation TLR9-MyD88, CCF4 FRET ratio. inhibition, % at 4.98 µM. 0.21% of 340,000 active;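 active = inhibition above the mean over all tested compounds plus 3 SD, cut at about 21% in these data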;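 also: 0% = DMSO only wells and 100% = clavulanate BLA inhibitor control wells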
TLR4 MyD88 cnf = confirmation of human TLR4-MyD88 binding inhibitors. shares compounds with TLR4 MyD88 comp. AID 941. inhibition, % at 8.4 µM. 50% of 350 active. HeLa CL3-4 BLA complementation, CCF4 FRET ratio;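 active = mean inhibition across three repeat runs above about 25% carried over from the earlier screen, limit read from the data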;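 also: plate controls were DMSO only for no effect and clavulanic acid blocking BLA at full dose for full effect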
BLA inhibitor ct = counter-screen for TLR4-MyD88 inhibitors: beta-lactamase reporter inhibitors | HeLa BLA reporter, CCF4 FRET ratio | shares compounds with TLR4 MyD88 comp | 63% of 350 active | inhibition, % at 8.4 µM | AID 1237;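 active = mean inhibition over three repeats above about 26% taken from the earlier screen, limit read from the data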;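 also: HeLa cells stably expressing beta-lactamase reporter as counterscreen for TLR4-MyD88 inhibitors; 0% = DMSO and 100% = clavulanic acid full inhibition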
NTR1 ag confirm = NTR1 (human) agonism, confirmed; shares compounds with NTR1 agonist; NTR1-U2OS beta-arrestin-GFP translocation imaging; activation, % at 20 µM; 38% of 480 active; AID 504550;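 active = mean activation at 20 µM of at least 40%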;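 also: 0% = DMSO without peptide and 100% = 100 nM NTR1 peptide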
TLR9-MyD88 conf = confirmation of human TLR9-MyD88 binding inhibitors. shares compounds with TLR9-MyD88 block. CHO TLR9/MyD88 BLA complementation, CCF4 FRET ratio. inhibition, % at 4.98 µM. 51% of 680 active;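 active = mean inhibition across three repeats above about 21% taken from the earlier screen, limit read from the data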;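 also: blue over green emission ratio reports constitutive TLR9 MyD88 association via BLA complementation; 0% = DMSO vehicle wells and 100% = clavulanate BLA inhibitor wells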
BLA nonselective = counter-screen for TLR9-MyD88 inhibitors: non-selective beta-lactamase inhibitors; shares compounds with TLR9-MyD88 block; CHO-BLA cells, CCF4 FRET ratio, BLA reporter; inhibition, % at 4.98 µM; 7% of 680 active; AID 540251;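 active = mean inhibition above a 50% cutoff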;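 also: counterscreen of TLR9-MyD88 hits on CMV-driven BLA in CHO-K1 cells; 0% = DMSO alone and 100% = clavulanate blocking BLA; higher means less blue over green ratio so more BLA blockade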
TLR9 CHO tox = CHO cell toxicity counter-screen for TLR9-MyD88 inhibitors; shares compounds with TLR9-MyD88 block; TLR9-MyD88 CHO cells cytotoxicity, luminescence; inhibition, % at 4.98 µM; 39% of 680 active; in the data active = inhibition above about 11%
ABHD5-PLIN5 conf = ABHD5-PLIN5 interaction inhibition, confirmed | shares compounds with ABHD5 PLIN5 PPI | biochemical ABHD5-PLIN5 interaction, luminescence | inhibition, % at 4 µM | 67% of 2,200 active; in the data active = inhibition above about 23%;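 also: 0% = DMSO vehicle wells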
HNF4 counter = counter-screen for ABHD5-PLIN5 inhibitors: HNF4 split-luciferase. shares compounds with ABHD5 PLIN5 PPI. HNF4 dimerization, luminescence, biochemical. inhibition, % at 4 µM. 77% of 2,200 active. AID 651674;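 active = mean inhibition across replicate wells exceeding the computed hit threshold, cut at about 13% in these data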;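 also: light from luciferase halves that rejoin when HNF4 fusion proteins dimerize; 0% = DMSO only wells and the 100% control is not given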
The depositor's hits bear a star; x = no result shown.

SMILES	NOD2-RIPK2 inh	ABHD5 PLIN5 PPI	NTR1 agonist	B2AR ag	TLR4 MyD88 comp	TLR9-MyD88 block	others
CCC1(C(=O)c2ccccc2)C2c3ccccc3OC(=O)C21C(C)=O (configuration not stated)	0	2	0	-1	x	x
CN1C(=O)C(=Cc2ccc(N3CCOCC3)c([N+](=O)[O-])c2)C(=O)N(C)C1=O	x	x	-1	x	1	x
Cn1cc(C(=O)OCC(=O)NC2CCCC2)c2ccccc21	-4	7	1	-5	x	-9
CC(C)c1ccc(N2C(=O)NC(=O)/C(=C\C=C\c3ccco3)C2=O)cc1	x	x	42*	x	12	x	NTR1 ag confirm=52*
CCn1c(O)c(C=Nc2ccc(N3CCOCC3)c(Br)c2)c(=O)n(CC)c1=S	4	8	-4	6	-3	6
CN1C(=O)/C(=C/c2cccn2-c2ccc3ccccc3c2)C(=O)NC1=S	4	7	46*	47*	-8	11	NTR1 ag confirm=66*
Cc1ccc(/C=C2\C(=O)NC(=S)N(c3ccc(F)cc3)C2=O)s1	0	-5	15	39	26*	-12	TLR4 MyD88 cnf=19;BLA inhibitor ct=-16
NCC1(CC(=O)O)CCCCC1	x	x	-1	x	-7	x
Cc1cc(/C=C2/C(=O)NC(=O)N(Cc3ccco3)C2=O)c(C)n1-c1ccccc1	-1	-3	86*	2	7	-7	NTR1 ag confirm=2
CCOC(=O)C(O)(c1ccc(NC(=S)NC(=O)c2ccc(Cl)cc2Cl)c(C)c1)C(F)(F)F (configuration not stated)	6	-17	45*	1	-7	5	NTR1 ag confirm=11
COC(=O)C1=C(c2ccc(Cl)c(C(F)(F)F)c2)C[C@@H]2CC[C@H]1N2C(=O)NCCCOC(C)C	7	-4	-1	5	x	-7
Cc1cc(C)cc(N2C(=O)NC(=O)/C(=C\c3cccn3-c3ccccc3)C2=O)c1	15	25*	76*	13	24	22*	NTR1 ag confirm=67*;TLR9-MyD88 conf=18;BLA nonselective=3;TLR9 CHO tox=9;ABHD5-PLIN5 conf=58*;HNF4 counter=70*
Nc1nonc1C(=O)N/N=C/c1ccc([N+](=O)[O-])o1	-2	2	1	5	2	-3
Oc1ccc(-[n+]2c(-c3ccccc3)cc(-c3ccccc3)cc2-c2ccccc2)cc1	-3	21	81*	22	x	1	NTR1 ag confirm=84*
O=C1NC(=O)N(c2ccccc2)C(=O)/C1=C\c1ccccc1[N+](=O)[O-]	4	24*	0	-2	x	-8	ABHD5-PLIN5 conf=78*;HNF4 counter=80*
N#Cc1ccc(CN2Cc3ccccc3-n3nncc3C2)cc1	-11	-9	x	x	x	-5
CCOC(=O)[C@]12Cc3cc(C)ccc3[C@H]1N(C(C)C)C(=O)c1ccccc12	14	26*	x	x	x	x	ABHD5-PLIN5 conf=25*;HNF4 counter=21*
Cc1c(N=Cc2c(O)n(CCc3ccccc3)c(=O)[nH]c2=O)c(=O)n(-c2ccccc2)n1C	-5	-6	1	1	11	5
CC(O)(CS(=O)(=O)c1ccc(F)cc1)C(=O)Nc1ccc(C#N)c(C(F)(F)F)c1 (configuration not stated)	x	x	1	x	x	x
CC(=O)OC[C@]12CCC(C)=C[C@H]1O[C@@H]1[C@H](O)[C@@H](OC(C)=O)[C@@]2(C)[C@]12CO2	20	1	8	103*	x	3
O=C1NC(=O)N(c2ccc(Cl)cc2)C(=O)/C1=C/c1coc2ccc(O)cc2c1=O	-3	25*	1	4	x	-2	ABHD5-PLIN5 conf=87*;HNF4 counter=81*
COc1cc(C=C2C(=O)NC(=O)NC2=O)ccc1OCc1ccc([N+](=O)[O-])cc1	1	9	x	-3	-10	1
O=C1NC(=O)C(=Cc2ccc(N3CCN(C(=O)c4ccccc4)CC3)c([N+](=O)[O-])c2)C(=O)N1	-14	41*	-1	3	-1	4	ABHD5-PLIN5 conf=91*;HNF4 counter=90*
CC(C)c1ccc(N2C(=O)NC(=O)/C(=C\c3cnc(-c4ccccc4)nc3)C2=O)cc1	2	5	-1	0	8	-1
O=C(N/N=C/c1c(O)n(-c2cccc3ccccc23)c(=O)[nH]c1=O)c1ccncc1	-12	-1	2	2	x	14
CCn1c(O)c(C=Nc2ccc(N3CCOCC3)cc2)c(=O)n(CC)c1=S	10	-3	4	-293	44*	16	TLR4 MyD88 cnf=50*;BLA inhibitor ct=69*
Cc1ccccc1C1=NCC(=O)N(CC(=O)NCc2ccco2)c2sc3c(c21)CCCC3	-6	20	7	1	10	-2
O=C1NC(=O)C(=Cc2ccc(Cl)cc2)C(=O)N1	6	27*	x	x	x	x	ABHD5-PLIN5 conf=76*;HNF4 counter=75*
COc1ccc(CCNC(=O)c2c(N)n(CCN3CCOCC3)c3nc4ccccc4nc23)cc1OC	5	25*	6	7	0	-5	ABHD5-PLIN5 conf=16;HNF4 counter=3
c1ccc2c(c1)CSc1ccccc1C2C1=NCCN1 (configuration not stated)	2	7	4	0	-5	-4

High-throughput results from PubChem.
